# Only a sample is shown.
# aSyn 5UTR act: Activators via SNCA 5'UTR binding, MLPCN. activity score, % (tested at 7.5 µM), hits read low. alpha-synuclein 5'UTR reporter, activators screen. actives 7.1% (n = 300,000). AID 1814; in the data active = activity score below about -60%
# An asterisk follows results filed as active.
SMILES,aSyn 5UTR act
CC(C)c1ccc(Nc2ncccc2C(=O)O)cc1,-101*
CCOc1ccccc1-n1nnnc1SCc1nc2ccccc2s1,-233*
COc1cccc(NC(=O)Nc2nc(SC)ns2)c1,-151*
Cc1ccc(C2=NN(S(C)(=O)=O)C(c3ccc4c(c3)OCO4)C2)cc1 (stereo not drawn),-265*
Cc1cc(C(=O)CN2C(=O)c3ccccc3S2(=O)=O)c(C)n1-c1ccccc1,120
N#Cc1c(N2CCOCC2)nsc1-c1ccc(C(F)(F)F)cc1,-134*
O=C(CCC1CCCCC1)Nc1ccccc1O,-163*
Cc1ccc(/C=C/C(=O)c2ccc(C)cc2)cc1,-150*
CCC(=O)Nc1c(C(=O)Nc2ccc3c(c2)OCCO3)oc2ccccc12,-143*
O=C(Nc1nccs1)c1ncc(Cl)c(Cl)c1Cl,-76*
Cc1cc2cc(C#N)c(SCC(=O)Nc3nonc3C)nc2cc1C,-92*
Cc1cc(/C=C2/SC(=O)N(CC(=O)N3CCOCC3)C2=O)c(C)n1-c1ccccc1F,-143*
Cc1cccc(OCc2nc3ccccc3c(=O)n2N)c1,-71*
O=C(Nc1ccccc1F)c1ccc2nc(N3C(=O)CCC3=O)sc2c1,-117*
CCC(=O)c1cn(CC(=O)NCc2ccco2)c2ccccc12,-65*
Cc1c(C)c2ccc(OCC(=O)Nc3cccnc3)c(C)c2oc1=O,-137*
CSc1ccccc1NC(=O)Nc1cccc(F)c1,-82*
COc1ccccc1-c1nnc2sc(-c3cc4ccccc4o3)nn12,76
O=C(Nc1cc2nn(-c3ccccc3)nc2cc1Cl)c1ccco1,-129*
O=C(CSc1nc2ccccc2[nH]1)N1CCCCC1,-136*
CCC(C)C(=O)N1CCCC(c2nc(-c3cccs3)no2)C1 (stereo not drawn),-126*
CC1=NN(C(N)=S)C(=O)C1N=Nc1cccc(Cl)c1C (stereo not drawn),-184*
COC(=O)c1c(NC(=O)c2ccc(Br)s2)sc2c1CCC2,-92*
O=[N+]([O-])c1ccccc1/C=N\N1CCN(c2ccccc2)CC1,-201*
Fc1ccc(-n2nnc(-c3cccnc3)n2)cc1,-89*
SMILES,aSyn 5UTR act
COc1ccc(C(=O)n2c(-c3ccco3)nc3ccccc32)cc1,-100*
COc1ccc(/C=N/NC(=O)Cc2cccs2)cc1,-70*
Cc1ccc(NC(=O)O/N=C/c2ccc(F)cc2)cc1,-131*
CCN(CC)C(=O)C1CC(c2ccc(OC)cc2)=NO1 (stereo not drawn),-103*
N/C(=N\OC(=O)c1ccc2c(c1)OCO2)c1cccnc1,-139*
COc1ccc(Nc2cc(C)nc(N)n2)cc1,-64*
Cc1cccc(NC(=O)c2cccc(NC(=O)Cc3cccs3)c2)c1,-88*
CCC1CCCCN1C(=O)CCCc1ccccc1 (stereo not drawn),-105*
CC(C)c1ccc(N=C2NN=C(c3cccs3)CS2)cc1,-145*
Cn1c(=O)oc2cc(S(=O)(=O)N3CCCC(C(=O)NC4CCCc5ccccc54)C3)ccc21 (stereo not drawn),63
O=C(Nc1ccc(Cl)cn1)c1ccc2nccnc2c1,-112*
O=c1c2ccc(Cl)cc2nc(-c2cccc(C(F)(F)F)c2)n1O,78
N/C(=N\OC(=O)c1ccccc1Br)c1cccc([N+](=O)[O-])c1,-77*
Cc1cccc(-n2c(=S)[nH]c3c(oc4ccccc43)c2=O)c1,-88*
Cc1cc(NC(=O)c2noc3c2CCCCC3)nn1Cc1ccc(Cl)cc1,-71*
COC(=O)c1ccc(COc2ccc(C)c(C)c2)o1,-198*
CCCOc1ccc(C2=NNC(=O)CC2)cc1,77
C/C(=N\NC(=O)c1cc(C)[nH]n1)c1ccc(-c2ccccc2)cc1,-78*
CC(/C=N/Nc1nnc(C)c(=O)[nH]1)=C\c1ccccc1,-97*
COc1cccc2sc(Nc3nnc(-c4ccccc4Cl)o3)nc12,66
CC1CN(Cc2csc(-c3ccc(Cl)cc3)n2)CC(C)O1 (stereo not drawn),-105*
c1ccc(CN2CCN(c3cnc4ccccc4n3)CC2)cc1,-208*
CC(=O)Nc1ccc(/C=N/N2CCCCC2)cc1,-96*
Cn1c(=O)[nH]c2cc3ccccc3cc21,62
CC(/C=N/NC(=O)Cc1cccs1)=C\c1ccccc1,-156*
SMILES,aSyn 5UTR act
COc1ccc2o/c(=N\O)c(C(=O)Nc3ccc(C)cc3)cc2c1,-282*
Cn1c(O)c(N=NC(=O)c2ccco2)c2ccccc21,-80*
O=c1sc2ccccc2n1CCOc1ccccc1,-133*
CN(C(=O)c1cccc(COc2ccc(Cl)cc2Cl)c1)c1ccccc1,-120*
CC(=O)Cc1nsc(NC(=O)c2cccs2)n1,-67*
CCC(=O)Nc1nc(-c2ccccc2)ns1,-211*
Cc1cnc(C(=O)NCCc2ccc(Cl)cc2)cn1,-114*
Cc1csc(NC(=O)CSc2ncc(-c3ccccc3)[nH]2)n1,-97*
Cc1ccc(C(=O)/C=C2\NCCNC2=O)cc1,-72*
COC(=O)c1c(-c2ccc(C)cc2)csc1NC(=O)c1c(-c2ccccc2)noc1C,68
N#Cc1c(NC(=S)NC(=O)c2ccccc2)sc2c1CCCC2,-96*
COc1cc(C)ccc1OCCOc1ccccc1Cl,-208*
CC(=O)c1c(C)[nH]c(C(=O)Nc2ccc3c(c2)OCCO3)c1C,-144*
CCCN1CCC(=O)N(CCSc2ccccc2)CC1,-115*
Cc1nc(N)sc1-c1csc(Nc2ccc(Cl)cn2)n1,-142*
O=C(COC(=O)CCN1C(=O)/C(=C\C=C\c2ccccc2)SC1=S)Nc1cc(F)ccc1F,64
CCOc1ccc(NCc2nc3ccccc3n2CCOc2ccccc2)cc1,-67*
Cc1cc(C)c2c(N)c(C(=O)Nc3ccccc3Br)sc2n1,-133*
Cc1cc(C)c2cccc(NC(=S)NC(=O)c3ccccc3)c2n1,-76*
FC(F)Oc1ccc(N=C2SCC3CCCCN23)cc1 (stereo not drawn),-206*
NC(=O)c1ccsc1NC(=O)c1cccs1,-164*
NC(=O)c1ccccc1NC(=O)COc1ccc2c(c1)OCO2,-87*
COc1c(C(=O)NNC(=O)c2ccccc2)csc1Br,-82*
O=C(CCSc1ccccc1)N1CCN(c2ccccc2)CC1,-137*
CCCCCC(C)NC(=S)NC(=O)c1cc(S(=O)(=O)N2CCOCC2)ccc1C (stereo not drawn),66
SMILES,aSyn 5UTR act
COc1ccc(N=Cc2sc(O)c3ccccc23)cc1,-274*
COc1cc(SC)ccc1C(=O)NCCOc1ccc(F)cc1,-150*
COc1ccc(/C=C/C(=O)Nc2cc(C(F)(F)F)ccc2Cl)cc1,-62*
CC(C)C(=O)NC(c1ccc(Cl)cc1Cl)c1ccc2cccnc2c1O (stereo not drawn),92
CNC(=O)c1ccc(-c2ccc(Cl)c(Cl)c2)s1,-94*
CN[C@H]1CCc2cc(OC)c(OC)c(OC)c2-c2ccc(OC)c(=O)cc21,90
CCOc1ccc(NC(=O)CCC(=O)NNC(=O)COc2ccc(C)cc2Br)cc1,-77*
Nn1c(-c2ccccn2)nnc1-c1ccccn1,-96*
COCCNC(=S)NC(=O)c1ccc(C(C)(C)C)cc1,-91*
O=C(c1cc(COc2c(F)cccc2F)on1)N1CCCCCC1,-99*
COc1cccc(CNC(=O)CCC2CCCN(C(=O)c3cc4ccccc4o3)C2)c1 (stereo not drawn),-78*
CCCCc1nc2cc(C(=O)N3CCCC(COC)C3)ccc2o1 (stereo not drawn),-86*
Cc1ccccc1NC(=O)Cc1nc(CSc2nnc(-c3ccc4c(c3)OCO4)o2)cs1,-72*
O=C1N/C(=N\N=C\c2cccnc2)SC1Cc1ccc(SC(F)F)cc1 (stereo not drawn),55
COc1ccc(Nc2ccc3c(c2)=NC2(CCCCC2)[N+]=3[O-])cc1,-87*

# Assay outcomes as filed in PubChem.
